We go through twelve compounds from PubChem BioAssay (NCI).

Holding throughout (test): NCI-60 one-dose screen, 48 h (100 = growth as untreated, 0 = no growth, -100 = all killed)
Holding throughout (conditions): 10 µM unless noted

For assay [1], the system named is DU-145 prostate.
Assay [2] has as its system K-562 leukemia.
The test system of assay [3] is MALME-3M melanoma.
Assay [4] deals with MDA-MB-231 breast.
Assay [5] deals with RXF 393 renal.
The subject of assay [6] is SF-268 CNS.
Assay [7] deals with SF-295 CNS.
Assay [8] relates to SF-539 CNS.
The subject of assay [9] is UACC-257 melanoma.
Assay [10] has as its system M14 melanoma.

SMILES strings stand for the structures. Values joined by “and” are separate entries in the source; they are usually repeats but may differ in a detail not shown here. Equal values may be shown once. Compounds without any hit were thinned out: in the full panel of roughly 83,000, 20% have a hit.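 Interpretation: 100, growth as untreated; towards 0, rising growth inhibition; 0, no net growth; 0 to -100, cell death. Compounds scoring below 10 were considered active.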 Active and inactive are the calls of the source.

As for `CC(=O)Nc1cccc2cc(O)ccc12`, the growth in [1] is 118% (inactive) and 110% (inactive) and 111% (inactive); in assay [2] it was 108% (inactive) and 113% (inactive) and 99.7% (inactive); in assay [3] it was 101% (inactive) and 127% (inactive) and 98.3% (inactive); in assay [4] it was 102% (inactive) and 95.1% (inactive) and 95.8% (inactive); in assay [5], 123% (inactive) and 98% (inactive) and 105% (inactive); in assay [6], 111% (inactive) and 94.6% (inactive) and 99.6% (inactive). In addition, the growth in [7] is 84.7% (inactive) and 130% (inactive) and 99% (inactive); in [8] it was 96.4% (inactive) and 96.8% (inactive) and 98.5% (inactive); in assay [9], 123% (inactive) and 103% (inactive) and 90.3% (inactive); in assay [10], 91.7% (inactive) and 98.2% (inactive).
With `CCCCCCCCCCCCCCNCc1ccccc1`, the growth is 81% (inactive) in [1]; 23.8% (inactive) in assay [2]; 92.6% (inactive) in [3]; 54.4% (inactive) in assay [4]; 82.3% (inactive) in [5]; 94.7% (inactive) in [6]. In addition, the growth was 97.7% (inactive) in [7], 83.2% (inactive) in [8], 99.4% (inactive) in [9] and 81.8% (inactive) in assay [10].
For `Oc1c(Cl)cc(Cl)c2cccnc12`, the growth is 85.5% (inactive) and 71.2% (inactive) in assay [1]; 24.4% (inactive) and 29% (inactive) in [2]; 74.1% (inactive) and 91.3% (inactive) in [3]; 95.1% (inactive) and 48.3% (inactive) in [4]; 67.1% (inactive) in [5]; 66.4% (inactive) and 54% (inactive) in [6]. Moreover, the growth was 30.3% (inactive) and 12.3% (inactive) in [7]; 68.7% (inactive) and 34.3% (inactive) in assay [8]; 82.4% (inactive) in assay [9]; 63.7% (inactive) and 53% (inactive) in assay [10].
As for `Cc1cc(N)c2ccccc2[n+]1CCCCCCCCCC[n+]1c(C)cc(N)c2ccccc21`, the growth is 31.3% (inactive) and -73.8% (active) in assay [1]; -7.04% (active) and -39.8% (active) in assay [2]; -15.7% (active) and 10.5% (inactive) in [3]; 18.9% (inactive) and 1.88% (active) in [4]; -30.2% (active) in assay [5]; 23.2% (inactive) and 27.9% (inactive) in assay [6]. Further, the growth in assay [7] was -45.6% (active) and 8.47% (active); in [8], -8.43% (active) and -37.4% (active); in assay [9] it was 33.5% (inactive) and 5.36% (active); in [10], 3.53% (active).
Take `CNc1ccc2c(c1)c1ccccc1n2C`: the growth is 102% (inactive) in [1]; 105% (inactive) in [2]; 106% (inactive) in [3]; 98.5% (inactive) in [4]; 113% (inactive) in [5]; 95.1% (inactive) in [6]. Further, the growth in assay [7] is 98.7% (inactive); in assay [8] it was 98.1% (inactive); in [9] it was 107% (inactive); in [10] it was 116% (inactive).
In the case of `CCOC(=O)c1c(C)[nH]c(CO)c1C`, the growth is 101% (inactive) in [1]; 101% (inactive) in assay [2]; 91.1% (inactive) in [3]; 104% (inactive) in assay [4]; 134% (inactive) in [5]; 96.7% (inactive) in [6]. Besides, the growth was 95.1% (inactive) in assay [7], 104% (inactive) in [8], 94.2% (inactive) in [9] and 95.5% (inactive) in assay [10].
As for `COc1ccc(N=N/N=c2\sc3cc(OC)ccc3n2C)cc1`, the growth in assay [1] is 91.8% (inactive); in [2], 80.8% (inactive); in assay [3] it was 109% (inactive); in assay [4] it was 90.5% (inactive); in [5], 105% (inactive); in assay [6], 97.6% (inactive). The growth was 83.3% (inactive) in assay [7], 99.4% (inactive) in assay [8], 80% (inactive) in assay [9] and 110% (inactive) in assay [10].
As for `CC(=O)ON=C1C=CC(=C(C#N)c2ccccc2)C=C1`, the growth in assay [1] was 1.67% (active); in [2], 28.1% (inactive); in assay [3], 83.3% (inactive); in [4], 13.9% (inactive); in assay [5], 35.5% (inactive); in assay [6] it was 14.1% (inactive). For the same compound, the growth in [7] was 39.8% (inactive); in assay [8], 24.5% (inactive); in [9], 30.5% (inactive); in assay [10], 22.2% (inactive).
In the case of `Cn1c2c(c3ccccc31)CCN1C[C@@H]3CCCC[C@H]3C[C@@H]21`, the growth was -49% (active) in [1]; 12.9% (inactive) in [2]; 3.28% (active) in assay [3]; 28.5% (inactive) in assay [4]; -24.4% (active) in [5]; 16.1% (inactive) in assay [6]. Moreover, the growth is -30.1% (active) in assay [7], -1.74% (active) in assay [8], 55.4% (inactive) in assay [9] and -59.3% (active) in assay [10].
As to `N#Cc1ccc([N+](=O)[O-])o1`, the growth is 111% (inactive) in assay [1]; 105% (inactive) in [2]; 118% (inactive) in assay [3]; 105% (inactive) in assay [4]; 113% (inactive) in assay [5]; 103% (inactive) in [6]. For the same compound, the growth is 99.6% (inactive) in assay [7], 101% (inactive) in assay [8], 79.7% (inactive) in assay [9] and 97.9% (inactive) in [10].
`Cc1ccc2nc(-[n+]3cc4ccccc4cc3C)ccc2c1`: the growth in assay [1] is 53.6% (inactive); in assay [2] it was 39.1% (inactive); in [3], 44.2% (inactive); in [4] it was 54.8% (inactive); in assay [5] it was 91.2% (inactive); in [6], 39.5% (inactive). Besides, the growth was 33.3% (inactive) in assay [7], 43.8% (inactive) in assay [8], 11.4% (inactive) in assay [9] and 43.1% (inactive) in assay [10].
As to `Cc1cc2nc(CS)[nH]c2cc1C`, the growth is 93.9% (inactive) in [1]; 76.8% (inactive) in assay [2]; 95.7% (inactive) in assay [3]; 99% (inactive) in [4]; 76.9% (inactive) in assay [5]; 103% (inactive) in assay [6]. In addition, the growth is 102% (inactive) in [7], 94.6% (inactive) in assay [8], 101% (inactive) in assay [9] and 89.9% (inactive) in assay [10].
